Assay results reported in PubChem BioAssay (Tox21).
Values joined by “and” are separate entries in the source; they are usually repeats but may differ in a detail not shown here. Equal entries are not always repeated. Results filed as inconclusive are left out. Entries that show only a call come without a potency. Active and inactive are the calls of the source. The call rests on the fitted dose curve; in most records, active means well fitted cell-killing curve with a large enough effect in the repeat runs; inconclusive means weak or mixed curves, or effect the other way; inactive means flat fitted curve, though single readings scatter.

Assay: qHTS assay to identify small molecule antagonists of the retinoid acid receptor (RAR) signaling pathway - cell viability counter screen (AID 1159551); further: nearly all actives have a fitted effect of over 35% in size
Conditions: C3RL4 cells viability, ATP luminescence (CellTiter-Glo), 6 h; series mostly up to 92.4 µM
Description: U.S. Tox21 Program National Center for Advancing Translational Sciences [NCATS] NIH Chemical Genomics Center [NCGC] U.S. Environmental Protection Agency [EPA] National Institutes of Environmental Health Sciences [NIEHS] National Toxicology Program [NTP] U.S. Food and Drug Administration [FDA] Tox21 Assay Overview: All-trans Retinoic acid (atRA) is the potent natural metabolite of retinol and plays an important role in normal embryonic development and maintenance of cellular phenotype in adult animals. atRA is the activating ligand for the retinoic acid receptors (RARs) which form heterodimers with retinoid X receptors (RXRs) on the retinoic acid response element (RARE). Through activation of the RAR/RXRs nuclear receptors, atRA regulates the transcription of a large number of protein-coding genes and regulatory RNAs. Intracellular levels of atRA are controlled by the retinol signaling pathway (RSP) that regulates the biosynthesis and catabolism of atRA to maintain physiological levels. Chemicals that interfere with the RSP can cause abnormal intracellular levels of atRA and therefore are potential developmental toxicants. To assess compounds for the potential adverse effect on embryonic development through interfering with retinol signaling, a cell-based RARE luciferase reporter gene assay was used. C3RL4 cell line (OARSA/CFSAN/FDA, Laurel, MD) was used to screen Tox21 10K compound library for identifying inhibitors of the RSP. Also cytotoxicity was assessed by determining the viability of cells based on the quantitation of ATP.
Tox21 Assay Protocol Summary: C3RL4 cells were seeded at 1,000/well in 4 uL of assay medium into white solid 1,536-well tissue culture plates (Greiner Bio-One North America Inc. Monroe, NC) using a Multidrop Combi (Thermo Scientific, Waltham, MA) dispenser. After incubation at 37 C and 5% CO2 for an overnight, 23 nL of compounds dissolved in DMSO, positive control or DMSO only were transferred by a Pintool station (Kalypsys, San Diego, CA). One ul of 1 uM (final concentration) of Retinol was added right after the compound addition by using a Flying Reagent Dispenser (FRD) (Aurora Discovery, San Diego, CA). After 6 hr incubation at 37 C and 5% CO2, 5 uL of CellTiter-Glo reagent (Promega Corporation, Madison, WI) was added to each assay plate using an FRD. Luminescence was quantified on a ViewLux plate reader (PerkinElmer, Waltham, MA) after 30 min incubation at room temperature.
Potency means the concentration at half of the fitted maximal effect.

| Structure (SMILES) | Potency |
| --- | --- |
| C[Si](Cn1cncn1)(c1ccc(F)cc1)c1ccc(F)cc1 | inactive |
| CC(=O)OC(c1ccccc1)C(Cl)(Cl)Cl (stereo not given) | inactive |
| CC(=O)NNc1ccccc1 | inactive |
| Cc1nc2ccccc2c(=O)n1-c1ccccc1Cl | inactive |
| CCCCC(CC)COC(=O)c1c(Br)c(Br)c(Br)c(Br)c1C(=O)OCC(CC)CCCC (stereo not given) | inactive |
| CCCC[P+](CC)(CCCC)CCCC (tested in a mixture with another compound) | inactive |
| CCCCCl | inactive |
| C=CCc1ccccc1O | inactive |
| O=C(Cl)OCCOCCOC(=O)Cl | inactive |
| Oc1cccc(Cl)c1 | inactive |
| COc1cc(CC(C)N)c(OC)cc1Br (stereo not given) | inactive |
| CCCC[N+]1(C)[C@@H]2CC(OC(=O)[C@H](CO)c3ccccc3)C[C@H]1[C@@H]1O[C@@H]12 (stereo not given in full) | inactive |
| CCCBr | inactive |
| CC(C)c1ccc(OP(=O)(Oc2ccc(C(C)C)cc2)Oc2ccc(C(C)C)cc2)cc1 | inactive |
| CCCCOC(=O)CCC(=O)OCCCC | inactive |
| OC[P+](CO)(CO)CO | inactive |
| CC(C)C1(C)N=C(c2ncccc2C(=O)O)NC1=O (stereo not given) | inactive |
| Cc1ccc2c(C)cccc2c1 | inactive |
| O=[N+]([O-])O[C@H]1CO[C@H]2[C@@H]1OC[C@H]2O[N+](=O)[O-] | inactive |
| Nc1cccc2ccccc12 | inactive |

| Structure (SMILES) | Potency |
| --- | --- |
| CCC[N+](CCC)(CCC)CCC | inactive |
| O=P(OCC(Br)CBr)(OCC(Br)CBr)OCC(Br)CBr (stereo not given) | inactive |
| C=C(C)C(=O)OCCCCOC(=O)C(=C)C | inactive |
| CCCCCCCCn1sccc1=O | 68.7 µM (active) and 64.1 µM (active) |
| COc1ccccc1N1CCNCC1 | inactive |
| CN[C@@H](C)[C@H](O)c1ccccc1 | inactive |
| COC(=O)Cc1ccccc1 | inactive |
| Cc1ccccc1 | inactive |
| C=CC(C)(CCC=C(C)C)OC(=O)c1ccccc1N (stereo not given) | inactive |
| CCCC1CCCCN1 (stereo not given) | inactive |
| C[C@H]1[C@@H]2Cc3ccc(O)cc3[C@@]1(C)CCN2C | inactive |
| CC(C)[C@@H](C(=O)O[C@@H](C#N)c1cccc(Oc2ccccc2)c1)c1ccc(Cl)cc1 | inactive |
| C=CCOC(=O)C(C)(C)OC(=O)c1cc(-n2c(=O)cc(C(F)(F)F)n(C)c2=O)ccc1Cl | inactive |
| OCC1CO1 (stereo not given) | inactive |
| C=C(Cl)Cl | inactive |
| CC[N+]1(C)CCCC(OC(=O)C(O)(c2ccccc2)c2ccccc2)C1 (stereo not given) | inactive |
| Clc1ccc2ccccc2c1 | inactive |
| O=C(N[C@H]1CN2CCC1CC2)c1ccc2c(c1)OCCO2 | inactive |
| [Cl-].[Cl-].[Hg+2] | 27.2 µM (active) and 6.11 µM (active) |
| N#CC(C#N)=C(C#N)C#N | inactive |
